Data taken from paper PMC5540273 (PLoS ONE, 2017).

What was measured:
Conditions in all cases: concentration: 1 μM, replicates: in singlicate; n = 1
EPHB6 = tested on: EPHB6
ERBB2 = tested on: ERBB2
ERBB3 = tested on: ERBB3
ERBB4 = tested on: ERBB4
ERK1 = tested on: T1, ERK1
T1 construct: gene MAPK3

ERK2 = tested on: T2, ERK2
T2 construct: gene MAPK1

ERK3 = tested on: T3, ERK3
T3 construct: gene MAPK6

ERK4 = tested on: T4, ERK4
T4 construct: gene MAPK4

ERK5 = tested on: T5, ERK5
T5 construct: gene MAPK7

ERK8 = tested on: T6, ERK8
T6 construct: gene MAPK15
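Also: KINOMEscan kinase panel screen.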

SMILES | %Inh (EPHB6) [%] | %Inh (ERBB2) [%] | %Inh (ERBB3) [%] | %Inh (ERBB4) [%] | %Inh (ERK1) [%] | %Inh (ERK2) [%] | %Inh (ERK3) [%] | %Inh (ERK4) [%] | %Inh (ERK5) [%] | %Inh (ERK8) [%]
O=C(NCCCN1CCOCC1)c1cccc(Nc2nccc(Nc3ccc(Oc4ccccc4)cc3)n2)c1 [GW663929] | 55 | 38 | 99.3 | 79 | 0 | 0 | 0 | 34 | 27 | 0
Cc1cccc(-c2nc(Nc3ccc4ncsc4c3)c3ccccc3n2)n1 [GW867588] | 0 | 6 | 21 | 25 | 0 | 2 | 0 | 0 | 0 | 0
CNc1ncnc2[nH]ncc12 [SKF-18355] | 0 | 17 | 22 | 4 | 0 | 0 | 0 | 0 | 0 | 14
O=C1NC(=O)C(N2CCc3ccccc32)=C1c1cccc(Cl)c1 [SB-408010] | 0 | 0 | 0 | 0 | 0 | 12 | 0 | 0 | 0 | 9
CN1c2ccc(NCc3ccc(F)cc3)cc2-c2c(cnn2C)S1(=O)=O | 0 | 7 | 27 | 0 | 0 | 0 | 0 | 0 | 3 | 22
